# Data: PubChem BioAssay
# Key:
# [1] = system: Human papillomavirus type 1a protein E7 (residues 44-93); assay: HPV1a E7 fragment binders on microarrays, primary screen, biochemical, small-molecule microarray, residues 44-93, 635 nm fluorescence (AID 1108); conditions: small-molecule microarray binding, fluorescence 635 nm; higher = more signal;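 further: E7 fragment applied at 1 µg/mL in TBST for 1 h at 4 C; score combines spot fluorescence with its signal to noise ratio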
# [2] = modulators of HCV replicon luciferase signal, primary screen, HCV replication inhibitor project, Huh7 cells, luciferase reporter (AID 1109); conditions: 48 h, higher = more signal;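 further: huh7 hepatoma cells harbouring a luciferase neomycin HCV replicon reporter; luciferase luminescence as measure of HCV replicon replication; test concentration not given here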
# [3] = target: Left-right determination factor 2 (Homo sapiens) (UniProt O00292); assay: LEFTY2 binders on small-molecule microarrays, primary screen, biochemical, small-molecule microarray, 635 nm fluorescence scan (AID 1110); conditions: LEFTY2 binding, higher = more signal
# Chain of Left-right determination factor 2 (Homo sapiens) (O00292 whole entry, looked up): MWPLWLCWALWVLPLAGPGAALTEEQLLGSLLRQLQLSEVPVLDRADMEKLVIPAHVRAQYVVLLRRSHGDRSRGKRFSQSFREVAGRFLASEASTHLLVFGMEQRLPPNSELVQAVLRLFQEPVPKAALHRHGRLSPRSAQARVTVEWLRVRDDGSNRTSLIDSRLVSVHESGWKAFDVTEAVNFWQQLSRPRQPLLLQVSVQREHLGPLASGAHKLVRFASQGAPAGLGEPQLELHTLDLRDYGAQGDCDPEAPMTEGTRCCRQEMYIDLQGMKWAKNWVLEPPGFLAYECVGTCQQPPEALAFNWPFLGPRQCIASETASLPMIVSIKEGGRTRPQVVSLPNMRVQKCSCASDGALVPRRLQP
# [4] = target: Calmodulin-1 (Homo sapiens) (UniProt P0DP23); assay: CALM1 binders on microarrays, EGTA buffer, profiling panel, biochemical, small-molecule microarray, Cy5-labelled CALM1 (AID 1111); conditions: Cy5-CALM1 binding fluorescence, higher = more signal;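 further: labelled calmodulin applied in Tris saline Tween buffer holding calcium plus EGTA and DTT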
# [5] = target: Calmodulin-1 (Homo sapiens) (UniProt P0DP23); assay: calcium-bound CALM1 binders on microarrays, profiling panel, artefact control for SMM control-protein annotation, biochemical, small-molecule microarray, Cy5-labelled CALM1, plus calcium (AID 1112); conditions: Cy5-CALM1 binding fluorescence, higher = more signal;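 further: score merges spot fluorescence with signal to noise from triplicate slides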
# [6] = small-molecule microarray binders of probe aWnt5a, primary screen, biochemical, biotinylated probe, 635/667 nm fluorescence (AID 1113); conditions: higher = more signal;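 further: score merges 667 nm fluorescence intensity with signal-to-noise per printed feature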
# [7] = small-molecule microarray binders of probe aShh, primary screen, biochemical, biotinylated probe, 635/667 nm fluorescence (AID 1114); conditions: higher = more signal;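 further: probe is biotin-labelled aShh protein from a stem cell growth factor screen; measures binding of labelled protein to compounds printed on the slide; score merges feature fluorescence at 667 nm with signal-to-noise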
# [8] = small-molecule microarray binders of probe aNog, primary screen, biochemical, biotinylated probe, 635/667 nm fluorescence (AID 1115); conditions: higher = more signal;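 further: probe is biotinylated aNog protein used at 0.15 µg/mL for 1 h at 4 C; z-score combines 667 nm fluorescence of each spot with its signal to noise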
# [9] = target: Torsin-1A-interacting protein 1 (Homo sapiens) (UniProt Q5JTV8); assay: LAP1 binders from COS7 cell lysate, primary screen, small-molecule microarray, 635/667 nm fluorescence (AID 1116); conditions: COS7-hLAP1 lysate binding, 635 nm fluorescence, higher = more signal
# Chain of Torsin-1A-interacting protein 1 (Homo sapiens) (Q5JTV8 whole entry, looked up): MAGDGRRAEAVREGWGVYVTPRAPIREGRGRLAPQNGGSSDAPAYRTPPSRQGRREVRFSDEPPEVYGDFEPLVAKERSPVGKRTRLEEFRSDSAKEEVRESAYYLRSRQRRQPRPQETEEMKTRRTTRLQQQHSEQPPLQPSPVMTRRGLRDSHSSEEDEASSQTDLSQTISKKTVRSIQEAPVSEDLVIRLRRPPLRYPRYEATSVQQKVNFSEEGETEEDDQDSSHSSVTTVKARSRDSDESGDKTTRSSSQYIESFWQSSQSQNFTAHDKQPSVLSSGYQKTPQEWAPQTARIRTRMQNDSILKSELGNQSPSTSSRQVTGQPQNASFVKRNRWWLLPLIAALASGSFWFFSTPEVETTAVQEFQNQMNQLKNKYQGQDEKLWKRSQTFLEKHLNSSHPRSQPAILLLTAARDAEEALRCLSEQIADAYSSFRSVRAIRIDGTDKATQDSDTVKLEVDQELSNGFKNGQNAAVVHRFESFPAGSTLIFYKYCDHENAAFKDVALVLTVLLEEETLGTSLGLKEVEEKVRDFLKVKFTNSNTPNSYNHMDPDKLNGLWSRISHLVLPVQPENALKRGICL
# [10] = target: Alpha-bungarotoxin (Bungarus multicinctus) (UniProt P60615); assay: alpha-bungarotoxin binders on microarray, profiling panel, artefact control for SMM control protein annotation, biochemical, small-molecule microarray, Alexa647 label, 635/667 nm fluorescence (AID 1117); conditions: alpha-BTX-A647 binding fluorescence, higher = more signal
# Chain of Alpha-bungarotoxin (Bungarus multicinctus) (P60615 whole entry, looked up): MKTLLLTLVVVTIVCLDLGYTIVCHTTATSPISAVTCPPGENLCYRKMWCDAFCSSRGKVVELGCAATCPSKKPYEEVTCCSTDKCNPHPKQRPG
SMILES,composite z-score [1],z-score [2],composite z-score [3],composite z-score [4],composite z-score [5],composite z-score [6],composite z-score [7],composite z-score [8],composite z-score [9],composite z-score [10]
CC(=O)NCCCC[C@@H]1NC(=O)[C@H]2C[C@@H](C(=O)NCCCCCCNC(=O)CS)[C@@H](c3ccc(O)cc3)N2C1=O,1.06,-0.532,-0.747,0.362,-0.295,-0.124,0.131,0.0933,0.284,1.33
[N-]=[N+]=Nc1ccccc1[C@@H]1OC(c2ccc(OCCCO)cc2)=N[C@]1(CCS(=O)(=O)c1ccccc1)C(N)=O,1.38,0.272,-0.109,0.925,0.629,0.29,0.57,1.51,1.81,0.992
COCCOC(=O)N1C(=O)[C@@]2(c3cc(C#CCNC(N)=O)ccc31)[C@H](C(=O)Nc1nc3ccccc3s1)[C@H]1C(=O)O[C@H](c3ccccc3)[C@H](c3ccccc3)N1[C@@H]2c1ccc(OCCO)cc1,1.26,-1.08,0.825,1.37,0.662,0.003,-0.382,-0.229,0.415,1.24
COCCCNC(=O)[C@@]1(C)c2ccccc2C(=O)N(C(C)C)[C@H]1c1ccc(CO)cc1,0.761,-0.659,0.577,-0.342,-0.574,-0.152,-0.01,-0.0247,0.999,0.547
C=CCOC(=O)[C@H]1[C@@H]2C(=O)O[C@@H](c3ccccc3)[C@@H](c3ccccc3)N2[C@@H](c2ccc(OCCOC(=O)[C@H]3C[C@H]4C(=O)N[C@@H](CCCC[N+](C)(C)C)C(=O)N4[C@H]3c3ccc(O)cc3)cc2)[C@]12C(=O)Nc1ccc(I)cc12,0.756,-0.537,0.853,-0.421,-0.0782,0.0549,1.11,1.86,0.218,0.659
COCCCNC(=O)[C@]1(CCC(=O)OC(C)(C)C)N=C(c2ccc(OCCCO)cc2)O[C@@H]1c1ccccc1CN=[N+]=[N-],1.31,-1.74,0.254,1.38,0.282,0.45,0.147,2.04,1.29,0.312
CCOC(=O)C1=C[C@@H](C(C)(C)C)N(S(=O)(=O)c2ccc(C)cc2)[C@H]1c1ccc(F)cc1,1.41,-1.59,0.653,1.49,0.083,0.0668,-0.1,0.509,0.992,1.15
O=C1[C@@]23C=C(Br)[C@H](C[C@@H]2CCOC3)[C@@]12CO2,0.364,-2.17,0.459,-0.206,-0.657,-0.0585,0.151,-0.303,1.53,0.331
CCOC(=O)C[C@H]1[C@H](OC(=O)c2ccc(C(=O)c3ccccc3)cc2)[C@@H](NC(=O)c2ccccc2)c2cc(OCCCO)ccc2N1C(=O)c1ccc2ccccc2n1,1.31,-1.16,0.495,1.61,0.506,-0.0614,-0.138,-0.308,0.239,0.635
COCCOC(=O)N1C(=O)[C@@]2(c3cc(C#CCCO)ccc31)[C@H](C(N)=O)[C@H]1C(=O)O[C@H](c3ccccc3)[C@H](c3ccccc3)N1[C@@H]2c1ccc(O)cc1,-0.48,0.11,-0.142,-0.0162,0.461,-0.0197,-0.0035,0.0107,0.169,0.244
C=CCOC(=O)[C@H]1[C@@H]2C(=O)O[C@@H](c3ccccc3)[C@@H](c3ccccc3)N2[C@@H](c2ccc(OCCOC(=O)[C@@H]3C[C@@H]4C(=O)N[C@@H](CC(C)C)C(=O)N4[C@@H]3c3ccc(O)cc3)cc2)[C@]12C(=O)Nc1ccccc12,1.12,-1.47,0.701,2.5,0.137,0.0044,0.14,0.938,1.75,1.6
COc1ccc([Si](C)(C)[C@@H]2[C@@H](CCO)O[C@]3(C(=O)N(Cc4ccc(N(C=O)c5ccccc5)cc4)c4ccccc43)[C@H]2C)cc1,0.121,-4.67,0.0196,1.32,0.973,-0.0203,0.385,0.286,0.419,1.62
CO[C@H]1O[C@H](CO)[C@@H](OC(=O)Nc2ccc(Oc3ccccc3)cc2)[C@H](OC(=O)Nc2ccc3c(c2)OCO3)[C@H]1OC(=O)Nc1ccc2c(c1)OCO2,1.3,-0.289,0.467,1.96,-0.207,0.105,-0.183,0.414,1.62,2.13
O=C(OCc1ccccc1)C1=CCC2c3[nH]c4ccccc4c3C(=O)C1N2S(=O)(=O)c1ccccc1[N+](=O)[O-] (stereo not given),1.42,-2.6,0.831,0.418,-0.369,0.0597,0.14,-0.549,0.432,0.584
COCCOC(=O)N1C(=O)[C@@]2(c3cc(C#Cc4ccc(OC)cc4)ccc31)[C@H](c1ccccc1OCCO)N1[C@H](c3ccccc3)[C@H](c3ccccc3)OC(=O)[C@H]1[C@@H]2C(=O)NC[C@H](O)c1ccccc1,1.44,-2.03,0.46,1.03,0.427,-0.0445,0.0469,0.407,0.819,1.86
COCCCNC(=O)[C@@H]1c2ccccc2C(=O)N(Cc2ccccc2Cl)[C@H]1c1ccc(CO)cc1,0.867,0.318,0.67,-0.48,-0.613,-0.0792,0.0684,-0.382,1.51,-0.195
O=C1C2C=CC(C(O)Cc3ccccc3)N(n3cnnc3)C2C(=O)N1Cc1ccccc1 (stereo not given),0.625,-0.53,-0.262,0.841,0.471,0.127,-0.007,0.908,0.955,0.165
C=CC(=C)[C@H]1Oc2ccccc2S(=O)(=O)N2CCC[C@@H]12,-1.24,-3.25,0.0569,-0.523,-0.536,-0.138,-0.0211,-0.353,-0.448,0.279
CO[C@H]1O[C@H](CO)[C@@H](OC(=O)Nc2ccc(C(F)(F)F)cc2)[C@H](OC(=O)Nc2ccc3c(c2)OCO3)[C@@H]1OC(=O)Nc1ccc2c(c1)OCO2,0.335,-2.44,0.819,0.784,-0.764,0.101,0.221,1.71,1.34,0.943
COc1cc(Br)cc(C(O)C2C=CC3C(=O)N(C)C(=O)C3N2N2CCCCC2)c1OC (stereo not given),0.207,-0.0024,-1.31,-0.104,0.315,-0.0735,0.304,0.69,1.09,-0.251
CN1C(=O)C2C=CC(C(O)c3ccc([N+](=O)[O-])cc3)N(N3CCCCC3)C2C1=O (stereo not given),1.33,0.702,0.169,1.42,0.0877,0.0913,0.108,1.59,-0.0204,1.08
CCOC(=O)C[C@H]1[C@H](OC(=O)c2ccc(C(=O)c3ccccc3)cc2)[C@@H](NC(=O)CC(C)C)c2cc(OCCCO)ccc2N1C(=O)c1ccc2ccccc2n1,1.15,-1.22,0.592,0.711,-0.297,-0.0704,-0.0793,-0.318,0.547,0.719
C=C(C)[C@@H]1CC=C(C(O)C2C=CC3C(=O)N(c4ccccc4)C(=O)C3N2Nc2ccccc2)CC1 (stereo not given in full),0.478,-1.38,0.261,2.06,0.103,0.212,0.642,1.95,1.79,2.62
CC(C)C[C@@H]1NC(=O)[C@H](C(C)C)NC(=O)[C@@]23C(=O)N[C@@H](Cc4ccccc4)C2[C@H](C)[C@@]2(C)O[C@H]2C3/C=C/CC/C=C/CNC1=O (stereo not given in full),1.35,-1.41,0.413,-0.245,-0.736,-0.117,-0.283,-0.397,0.268,0.705
C[N+](C)(C)CCCC[C@@H]1NC(=O)[C@H]2C[C@@H](C(=O)NCCCCCCNC(=O)CS)[C@@H](c3cccc(OCCO)c3)N2C1=O,-1.51,-0.242,-1.55,-0.149,0.105,-0.202,-0.17,-0.175,-0.933,-1.06
COc1ccc([C@H]2OC[C@@H]3C[C@@H](Cc4ccccc4)C(=O)N32)cc1,-0.235,-0.859,0.311,-0.05,-0.317,-0.0203,-0.0146,-0.0273,0.53,-0.429
CC(C)=CCN[C@H](CO)c1ccccc1,0.318,-1.76,0.422,-0.644,-0.881,-0.13,0.0048,-0.278,0.157,0.189
O=C(NC1CC1)[C@@H]1c2ccccc2C(=O)N(Cc2ccccc2Cl)[C@H]1c1ccc(CO)cc1,0.791,-2.09,0.697,1.08,0.287,-0.0765,-0.138,0.233,1.46,0.759
CC(C)C[C@@H]1NC(=O)[C@@H]2C[C@H](C(=O)O)[C@H](c3cccc(OCCO)c3)N2C1=O,-0.366,0.148,-0.312,0.26,0.758,-0.147,-0.199,-0.066,0.517,-0.937
C=CCN1C(=O)[C@]2(O[C@H](CCn3cc([C@H](O)c4ccccc4)nn3)[C@@H]([Si](C)(C)c3ccc(OC)cc3)[C@@H]2C)c2ccccc21,-1.22,-2.71,-0.901,-0.525,0.227,-0.124,-0.0146,-0.223,-0.252,-1.56
